Measurements taken from PubChem BioAssay (NCI).
This is part of a sample that, as a whole, favours compounds with a hit. Of some 83,000 tested, about 20% had one in any assay.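 Note: values are percent growth. 100 is the growth of untreated cells, values between 100 and 0 indicate rising inhibition; between -100 and 0 indicates cell death.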 Calls of active or inactive are those of the source. How the source made its calls: active means growth percent below 10; inactive means the rest.

Experiments:
Assay in all cases: NCI-60 one-dose screen, 48 h (100 = growth as untreated, 0 = no growth, -100 = all killed)
Conditions in all cases: 10 µM unless noted
HCT-15 colon = tested on: HCT-15 colon
HT29 colon = tested on: HT29 colon
SNB-75 CNS = tested on: SNB-75 CNS
SNB-19 CNS = tested on: SNB-19 CNS
U251 CNS = tested on: U251 CNS
PC-3 prostate = tested on: PC-3 prostate
SK-MEL-5 melanoma = tested on: SK-MEL-5 melanoma
UACC-62 melanoma = tested on: UACC-62 melanoma
LOX IMVI melanoma = tested on: LOX IMVI melanoma
SK-MEL-2 melanoma = tested on: SK-MEL-2 melanoma
EKVX NSCLC = tested on: EKVX NSCLC
SN12C renal = tested on: SN12C renal
UO-31 renal = tested on: UO-31 renal
TK-10 renal = tested on: TK-10 renal
ACHN renal = tested on: ACHN renal
CAKI-1 renal = tested on: CAKI-1 renal
A498 renal = tested on: A498 renal
CCRF-CEM leukemia = tested on: CCRF-CEM leukemia
MOLT-4 leukemia = tested on: MOLT-4 leukemia
SK-MEL-28 melanoma = tested on: SK-MEL-28 melanoma

Measured: growth

Cc1ccc2c(c1)ncn2-c1ncnc2c1CC(C)c1ccccc1N2C (stereo not given)
inactive: SNB-75 CNS 43.9% | SNB-19 CNS 37.6% | U251 CNS 12.1% | PC-3 prostate 20.9% | UACC-62 melanoma 21.5% | LOX IMVI melanoma 20.8% | SK-MEL-2 melanoma 32.7% | EKVX NSCLC 40.8% | SN12C renal 21.2% | UO-31 renal 26.9% | ACHN renal 20.2% | CAKI-1 renal 19.6% | CCRF-CEM leukemia 13.3% | MOLT-4 leukemia 12%
active: HCT-15 colon 8.43% | HT29 colon 0.836% | SK-MEL-5 melanoma -49.2% | TK-10 renal 8.21% | A498 renal -11.7%

CC/C(=C(\c1ccc(O)cc1)c1ccc(OCCN(C)CCN(C)C(=O)CCC(=O)c2c(C)[nH]c(/C=C3\N=C(c4ccc[nH]4)C=C3OC)c2C)cc1)c1ccccc1
inactive: HCT-15 colon 34.3% | HT29 colon 15.5% | SNB-75 CNS 92.4% | SNB-19 CNS 108% | U251 CNS 63.2% | SK-MEL-5 melanoma 78.2% | UACC-62 melanoma 14.2% | LOX IMVI melanoma 33.6% | SK-MEL-28 melanoma 61.7% | SK-MEL-2 melanoma 96.8% | SN12C renal 91.8% | UO-31 renal 46.9% | TK-10 renal 117% | CAKI-1 renal 71.4% | A498 renal 65.2% | CCRF-CEM leukemia 40.8% | MOLT-4 leukemia 71.7%

Cc1ccc(C(=O)c2sc3nc4c(cc3c2N)CCCC4)c(C)c1
inactive: HCT-15 colon 29.8% | SNB-19 CNS 51.5% | U251 CNS 21.2% | SK-MEL-5 melanoma 24.6% | UACC-62 melanoma 24.3% | LOX IMVI melanoma 30.6% | SK-MEL-28 melanoma 55% | SN12C renal 44.1% | UO-31 renal 30.8% | ACHN renal 46.4% | MOLT-4 leukemia 21.8%
active: HT29 colon 9.13% | SNB-75 CNS -14.3% | SK-MEL-2 melanoma -13.7% | CAKI-1 renal 7.6% | A498 renal -10.8% | CCRF-CEM leukemia 6.69%

O=C(CC(O)c1ccncc1)c1ccccc1 (stereo not given)
active: SNB-75 CNS -5.32% | LOX IMVI melanoma -38% | SN12C renal -22.2% | TK-10 renal -30.8% | ACHN renal -28.5%
inactive: HCT-15 colon 36.4% | HT29 colon 32.7% | SNB-19 CNS 68.2% | U251 CNS 73.4% | SK-MEL-5 melanoma 88.3% | UACC-62 melanoma 89.3% | SK-MEL-28 melanoma 105% | SK-MEL-2 melanoma 57.1% | UO-31 renal 49.7% | CAKI-1 renal 86.2% | A498 renal 62.4% | CCRF-CEM leukemia 99.9% | MOLT-4 leukemia 90.9%

CCCCNc1nnc(-c2cc(-c3cc4ccccc4o3)nn2-c2ccccc2)o1
inactive: HCT-15 colon 95.3% | HT29 colon 93.6% | SNB-75 CNS 102% | SNB-19 CNS 91.2% | U251 CNS 82.1% | SK-MEL-5 melanoma 71.9% | UACC-62 melanoma 76.7% | LOX IMVI melanoma 82.3% | SK-MEL-28 melanoma 108% | SK-MEL-2 melanoma 90.6% | EKVX NSCLC 99.4% | SN12C renal 93.6% | UO-31 renal 71.3% | TK-10 renal 104% | ACHN renal 85.9% | CAKI-1 renal 97.4% | A498 renal 86.5% | CCRF-CEM leukemia 80% | MOLT-4 leukemia 68.8%

Cc1cccc(-n2c(C)nc3ccc(NC(=O)NCCCl)cc3c2=O)c1
inactive: HCT-15 colon 93.8% | HT29 colon 106% | SNB-75 CNS 77.5% | SNB-19 CNS 101% | U251 CNS 100% | SK-MEL-5 melanoma 102% | UACC-62 melanoma 103% | LOX IMVI melanoma 95.6% | SK-MEL-28 melanoma 113% | SK-MEL-2 melanoma 114% | SN12C renal 107% | UO-31 renal 94.2% | TK-10 renal 99.6% | ACHN renal 111% | CAKI-1 renal 97.6% | MOLT-4 leukemia 105%
active: CCRF-CEM leukemia -43.7%

CNC(=O)Cc1nc(-c2cccc(NS(=O)(=O)c3c(F)cccc3F)c2F)c(-c2ccnc(Nc3ccccc3)n2)s1
active: HT29 colon 6.8% | UACC-62 melanoma 5.51% | LOX IMVI melanoma 9.18%
inactive: HCT-15 colon 72.1% | SNB-75 CNS 58.2% | SNB-19 CNS 75.4% | U251 CNS 86.6% | SK-MEL-5 melanoma 63.2% | SK-MEL-28 melanoma 15.2% | SK-MEL-2 melanoma 55.2% | SN12C renal 40.5% | UO-31 renal 27.3% | TK-10 renal 42.7% | ACHN renal 10.7% | CAKI-1 renal 41.5% | CCRF-CEM leukemia 87.6% | MOLT-4 leukemia 68.4%

C=C1C(=O)O[C@H]2[C@H]1CC/C(Cn1cc(-c3ccsc3)nn1)=C\CC[C@@]1(C)O[C@@H]21
active: HCT-15 colon -77.5% | HT29 colon -68.5% | U251 CNS 4.91% | SK-MEL-5 melanoma -42.1% | UACC-62 melanoma -55.7% | LOX IMVI melanoma -94.3% | SK-MEL-28 melanoma -54% | SK-MEL-2 melanoma -21.5% | EKVX NSCLC -80.3% | SN12C renal -18.3% | UO-31 renal -91.5% | TK-10 renal -50.6% | ACHN renal -90.5% | CAKI-1 renal -53.5% | A498 renal -4.99% | CCRF-CEM leukemia -24.7% | MOLT-4 leukemia -13.3%
inactive: SNB-75 CNS 21.7% | SNB-19 CNS 59.8%

COc1cccc2cc(-c3cc4ccccc4[nH]3)c(=NC(=O)c3ccc(Cl)cc3)oc12
inactive: HCT-15 colon 43.3% | HT29 colon 64.4% | SNB-19 CNS 53.5% | U251 CNS 43.9% | SK-MEL-5 melanoma 81.7% | UACC-62 melanoma 73.8% | LOX IMVI melanoma 75.5% | SK-MEL-28 melanoma 82.2% | SK-MEL-2 melanoma 83.3% | EKVX NSCLC 77.9% | SN12C renal 83.8% | UO-31 renal 58.4% | TK-10 renal 96.6% | ACHN renal 51.5% | CAKI-1 renal 53.8% | A498 renal 64.9% | MOLT-4 leukemia 61.5%
active: SNB-75 CNS 5.92%

Cc1cc(Nc2nc(-c3ccncc3)nc3ccccc23)n[nH]1
active: SNB-75 CNS -23.4% | CAKI-1 renal -6.19% | A498 renal 4.45%
inactive: HCT-15 colon 44.2% | HT29 colon 61.3% | SNB-19 CNS 95% | U251 CNS 115% | SK-MEL-5 melanoma 89.1% | UACC-62 melanoma 55.3% | LOX IMVI melanoma 62.7% | SK-MEL-28 melanoma 69.1% | SK-MEL-2 melanoma 57.6% | SN12C renal 61.6% | UO-31 renal 33.4% | TK-10 renal 62% | ACHN renal 40.2% | CCRF-CEM leukemia 67.6% | MOLT-4 leukemia 60.5%

Nc1c(C(=O)Nc2cccc(C(F)(F)F)c2)sc2nc3c(cc12)CCCCC3
active: SNB-75 CNS -38.2% | U251 CNS -57% | SK-MEL-5 melanoma 0.77% | LOX IMVI melanoma 8.87% | SN12C renal 2.78% | UO-31 renal -39.8% | TK-10 renal -16.2% | ACHN renal -67.4% | A498 renal -21.8%
inactive: HCT-15 colon 50.5% | HT29 colon 20.6% | SNB-19 CNS 44.8% | UACC-62 melanoma 12.8% | SK-MEL-28 melanoma 20.8% | SK-MEL-2 melanoma 39.4% | CAKI-1 renal 16.2% | CCRF-CEM leukemia 61.9% | MOLT-4 leukemia 83%

O=C(N/N=C/c1c(Cl)cccc1Cl)c1ccccc1Nc1ccnc(C(F)(F)F)c1
inactive: HCT-15 colon 64.8% | HT29 colon 90.9% | SNB-75 CNS 62.8% | SNB-19 CNS 68.3% | U251 CNS 67.7% | SK-MEL-5 melanoma 41.2% | UACC-62 melanoma 55.6% | LOX IMVI melanoma 62.3% | SK-MEL-28 melanoma 84.2% | SK-MEL-2 melanoma 69.6% | SN12C renal 75.7% | UO-31 renal 84.1% | TK-10 renal 95.4% | ACHN renal 78.8% | CAKI-1 renal 77.6% | CCRF-CEM leukemia 81.6% | MOLT-4 leukemia 63.4%

COC1=CC(c2ccc[nH]2)=N/C1=C\c1[nH]c(C)c(C(=O)CCC(=O)Oc2ccc3c(c2)CCC2C3CC[C@]3(C)[C@@H](O)CC[C@@H]23)c1C (stereo not given in full)
active: HCT-15 colon -48% | HT29 colon 6.68% | U251 CNS -48.4% | SK-MEL-5 melanoma -84.2% | UACC-62 melanoma -41.8% | LOX IMVI melanoma -81.7% | SK-MEL-2 melanoma 1.42% | UO-31 renal -61.9% | ACHN renal -55.3% | CAKI-1 renal -39.3% | A498 renal -12.7% | CCRF-CEM leukemia 0.176% | MOLT-4 leukemia -9.7%
inactive: SNB-75 CNS 12.1% | SNB-19 CNS 37.2% | SK-MEL-28 melanoma 41.2% | SN12C renal 17.3% | TK-10 renal 34.4%

COc1cc2nc(SCc3cc(OC)c(OC)c(OC)c3)n(Cc3ccccc3)c(=O)c2cc1OC
inactive: HCT-15 colon 20.1% | HT29 colon 10.6% | SNB-19 CNS 48.8% | U251 CNS 29% | UACC-62 melanoma 23.4% | LOX IMVI melanoma 37.7% | SK-MEL-28 melanoma 39.2% | SN12C renal 41.2% | UO-31 renal 34.7% | TK-10 renal 64.3% | ACHN renal 39.2% | CAKI-1 renal 25.7% | CCRF-CEM leukemia 23% | MOLT-4 leukemia 16.7%
active: SNB-75 CNS -16.6% | SK-MEL-5 melanoma -8.17% | SK-MEL-2 melanoma -9.82% | A498 renal -5.24%

C=C1C(=O)O[C@H]2[C@H]1CC/C(COC(=O)NCc1cc(OC)c(OC)c(OC)c1)=C\CC[C@@]1(C)O[C@@H]21
inactive: HCT-15 colon 42.3% | HT29 colon 21.4% | SNB-75 CNS 83.8% | SNB-19 CNS 72.8% | U251 CNS 81.3% | SK-MEL-5 melanoma 95.2% | UACC-62 melanoma 38.8% | LOX IMVI melanoma 54.3% | SK-MEL-28 melanoma 63.2% | SK-MEL-2 melanoma 73.8% | EKVX NSCLC 75.8% | SN12C renal 47.6% | UO-31 renal 70.6% | TK-10 renal 51.6% | ACHN renal 45.5% | CAKI-1 renal 54.1% | A498 renal 109% | MOLT-4 leukemia 54.1%
active: CCRF-CEM leukemia 6.67%

O=C(Nc1ccc(F)cc1)c1cc([N+](=O)[O-])ccc1O
inactive: HCT-15 colon 68.1% | HT29 colon 61.7% | SNB-19 CNS 70.9% | U251 CNS 61.6% | PC-3 prostate 54.7% | SK-MEL-5 melanoma 30% | UACC-62 melanoma 36.8% | LOX IMVI melanoma 56.3% | SK-MEL-28 melanoma 55.9% | SK-MEL-2 melanoma 37% | EKVX NSCLC 77% | SN12C renal 82.4% | UO-31 renal 58.9% | TK-10 renal 81.6% | ACHN renal 73.2% | CAKI-1 renal 67.1% | A498 renal 25.5% | CCRF-CEM leukemia 59.5% | MOLT-4 leukemia 63.3%

CC(C)(C)c1ccc(S(=O)(=O)Oc2ccc3c4c(c(=O)oc3c2)CCCCC4)cc1
active: SK-MEL-5 melanoma -3.23% | A498 renal -0.52%
inactive: HCT-15 colon 30.5% | HT29 colon 15.8% | SNB-75 CNS 39.1% | SNB-19 CNS 82% | U251 CNS 54.3% | UACC-62 melanoma 30.3% | LOX IMVI melanoma 43.2% | SK-MEL-28 melanoma 39.4% | SK-MEL-2 melanoma 45% | SN12C renal 63.3% | UO-31 renal 43.4% | TK-10 renal 87.1% | ACHN renal 30.3% | CCRF-CEM leukemia 58.6% | MOLT-4 leukemia 54.7%
